Screening results as filed in PubChem.
This is a sample that favours compounds with a hit; in the whole collection about 3.8% have one here.
TIM10 inh: growth inhibitors of isogenic TIM10 control yeast, primary screen, counter-screen for tim10-1 yeast inhibitor project, luminescence, uHTS; S. cerevisiae TIM10 strain growth, BacTiter-Glo luminescence, 24 h; inhibition, % at 10 µM; 1.4% of 330,000 active; AID 463195, 2010;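 active = inhibition of 40% or more at the single tested concentration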;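 also: wild-type TIM10 isogenic control strain grown at permissive 25 °C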
tim10-1 inh: growth inhibitors of tim10-1 mutant yeast, primary screen, luminescence, uHTS; inhibition, % at 20 µM; AID 463190, 2010; 2.2% of 330,000 active; S. cerevisiae tim10-1 ts strain growth, BacTiter-Glo, 24 h;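 active = inhibition of at least 40%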;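 also: mutant grown at 25 °C; 0% = DMSO wells with yeast and 100% = wells holding no yeast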
tim23-1 inh: growth inhibitors of tim23-1 mutant yeast, primary screen, luminescence, uHTS; S. cerevisiae tim23-1 growth, BacTiter-Glo luminescence, 24 h; inhibition, % at 20 µM; 1.3% of 330,000 active;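 active = growth inhibition of the mutant yeast at or above 50%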;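 also: temperature-sensitive mutant grown at 25 °C; plate controls were DMSO-treated mutant yeast for no effect and medium wells lacking yeast for full effect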
Yeast superoxide: reduction of superoxide in aged yeast, primary screen, HTS | S. cerevisiae aged cells, superoxide DHE fluorescence; stronger effect = lower value | superoxide response (% of plate mean), % at 10 µM | 0.18% of 330,000 active;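 active = superoxide response under a set limit, about three screen SD below normal, cut at about 65% in these data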;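 also: yeast aged for seven days with compound at 30 °C before DHE staining; 100% = average MFI of all compound-treated wells on the plate with controls excluded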
NALP3 yeast inh: NALP3 inflammasome inhibitors in reconstituted yeast, primary screen, luminescence, uHTS. Yeast reconstituted NLRP3/ASC/caspase-1, beta-gal luminescence, 24 h. inhibition, % at 10 µM. 0.39% of 330,000 active. AID 2825, 2010;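 active = inhibition of 50% or more; inactive = inhibition below 50%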;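 also: plate controls were induced DMSO wells for no effect and uninduced yeast grown without galactose for full effect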
tim10-1 conf: growth inhibitors of tim10-1 mutant yeast, confirmation, single concentration, luminescence, S. cerevisiae. inhibition, % at 20 µM. shares compounds with tim10-1 inh. S. cerevisiae tim10-1 ts strain growth, BacTiter-Glo, 24 h. AID 463213, 2010. 56% of 7,400 active;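 active = inhibition of yeast growth at or above a set limit in either of two repeat tests at 20 µM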;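 also: tim10-1 mutant grown at permissive 25 °C to find synthetic lethal compounds; 0% = DMSO yeast wells and 100% = medium wells without yeast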
TIM10 conf: growth inhibitors of wild-type TIM10 yeast, confirmation, counter-screen for tim10-1 synthetic lethality project, single concentration, luminescence, S. cerevisiae; shares compounds with TIM10 inh; S. cerevisiae tim10 strain growth, BacTiter-Glo luminescence, 24 h; inhibition, % at 10 µM; 63% of 4,600 active; AID 463215, 2010;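 active = inhibition of yeast growth at or above a set limit in either of two replicates at 10 µM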;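 also: this counterscreen used the strain with wild-type TIM10; 0% = yeast with DMSO and 100% = medium wells lacking yeast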
tim23-1 confirm: tim23-1 mutant yeast growth inhibitors, confirmation, luminescence, single concentration. shares compounds with tim23-1 inh. S. cerevisiae tim23-1 growth, BacTiter-Glo luminescence, 24 h. inhibition, % at 20 µM. 83% of 4,400 active. AID 463218, 2010;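 active = inhibition above about 39% in either of two replicate wells at 20 µM, limit read from the data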;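 also: temperature-sensitive tim23-1 mutant grown at 25 °C; 0% = DMSO wells with yeast and 100% = medium wells without yeast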
An asterisk follows results filed as active; x = no result given.

SMILES | TIM10 inh | tim10-1 inh | tim23-1 inh | Yeast superoxide | NALP3 yeast inh | tim10-1 conf | TIM10 conf | tim23-1 confirm
CCN(CC)CC(=O)Nc1sc(C)cc1C(=O)c1ccccc1 | 12.3 | 6.9 | 35.4 | 89.0 | 21.6 | x | x | x
O=C(CN1CC(c2ccccc2)CC1=O)N/N=C/c1cc(Br)ccc1O (configuration not stated) | 34.2 | 41.3* | 56.1* | 107.3 | 20.7 | 22.4 | x | 50.3*
COCCCNC(=O)c1ccc2c3c(onc13)-c1ccccc1C2=O | 43.3* | 53.3* | 43.6 | 150.4 | 37.9 | 41.6* | 41.2* | x
O=C(O)c1cccc(C(=O)c2cccc(C(=O)O)c2)c1 | 4.4 | -5.5 | -9.7 | 91.0 | 4.3 | x | x | x
COc1ccc(C(=O)/C=C/C(=O)N(CC(=O)NC2CCCCC2)CC2CCCO2)c(O)c1 (configuration not stated) | 48.7* | 46.5* | 50.7* | 110.2 | 10.3 | 56.4* | 51.9* | 60.2*
Cc1oc(CC(C)C)cc1C(=O)NCCCC(=O)O | 6.7 | 9.8 | -3.1 | 113.7 | 11.9 | x | x | x
CCN(CC)c1ccc(NC(=O)c2ccccc2F)cc1S(=O)(=O)Nc1ccccc1OC | 28.5 | 30.0 | 20.6 | 86.9 | 0.5 | x | x | x
CC(=O)Cc1nsc(NC(=O)c2ccc(-c3ccccc3Cl)o2)n1 | 25.4 | 48.5* | 51.0* | 128.8 | 10.9 | 43.4* | x | 51.4*
Cc1ccc(NS(=O)(=O)c2ccc(-c3cnc(C4CC4)o3)cc2)c(C)c1 | 0.5 | 53.1* | 51.5* | 94.5 | 0.6 | 17.1 | x | 37.8
COc1ccccc1NC(=S)N(Cc1ccccc1)Cc1ccccn1 | 31.3 | 16.6 | 35.4 | 97.0 | -0.6 | x | x | x
C/C(=N\Nc1nc(N2CCOCC2)nc(N2CCOCC2)n1)c1cccc([N+](=O)[O-])c1 | 21.3 | 12.0 | -1.6 | 104.9 | 14.5 | x | x | x
Cc1ccc(NC(=S)N2CCCC(CO)C2)c(C)c1 (configuration not stated) | -4.3 | 7.1 | 16.4 | 91.1 | 4.1 | x | x | x
O=C(CCN1CCN(Cc2ccccc2)CC1)Nc1cccc(Br)c1 | -2.0 | 26.4 | 4.1 | 94.4 | 19.0 | x | x | x
COc1ccc2cc3cc(C(=O)NCC4COc5ccccc5O4)oc3nc2c1 (configuration not stated) | 38.0 | 18.0 | 13.4 | 99.7 | 18.8 | x | x | x
CCc1c(O)cc2n(c1=O)-c1ccc(Cl)cc1C2(C)C | 42.0* | 44.2* | 52.1* | 94.1 | 5.9 | 34.1* | -17.0 | 49.2*
N#C/C(=C\c1ccc(Cl)cc1)c1nc2ccccc2o1 | 31.1 | 51.1* | 75.8* | 105.7 | 19.9 | 49.2* | x | 75.3*
N/C(=N\OC(=O)Cc1cccc2ccccc12)c1ccccn1 | 43.3* | 60.4* | 9.8 | 115.5 | 14.1 | 49.0* | 38.3* | x
Cc1ccc2nc(N3CCN(C(=O)CCCC(=O)O)CC3)nc(-c3ccccc3)c2c1 | 21.0 | 24.6 | 29.3 | 103.5 | 4.8 | x | x | x
CSc1nnc2n(C)c3c(c(=O)n12)C1(CCCC1)Cc1ccccc1-3 | 40.5* | 45.4* | 62.4* | 105.8 | -36.8 | 30.4 | 34.6* | 49.8*
N/C(=N\OC(=O)c1ccc(=O)n(Cc2ccc(Cl)cc2)c1)c1ccccn1 | 53.7* | 67.2* | 52.9* | 101.2 | -1.0 | 60.0* | 53.1* | 48.0*
Cn1c(SCc2cccc(C#N)c2)nc2ccccc2c1=O | -38.3 | 13.0 | 31.6 | 101.1 | 43.5 | x | x | x
CC(C)=CCc1cc2c(=O)c3c(O)c4c(cc3oc2c(O)c1O)OC(C)C4(C)C (configuration not stated) | -6.4 | 35.7 | 34.4 | 79.7 | 5.7 | x | x | x
CC(Nc1nc(-c2ccccc2F)nc2ccccc12)c1ccccc1 (configuration not stated) | 36.5 | 37.4 | 41.4 | 89.0 | 12.4 | x | x | x
Cc1nc2nc(SCC(=O)NCCCN3CCCC3)nn2c(C)c1Cc1ccccc1Cl | 6.3 | -1.2 | 5.7 | 101.4 | 13.5 | x | x | x
O=C(COc1ccc(Br)cc1Cl)NC(=O)NC1CCCC1 | 25.8 | 41.5* | 56.0* | 91.9 | 4.6 | 40.9* | x | 54.6*
SMILES | TIM10 inh | tim10-1 inh | tim23-1 inh | Yeast superoxide | NALP3 yeast inh | tim10-1 conf | TIM10 conf | tim23-1 confirm
COc1ccc(-c2coc3cc(O)cc(O)c3c2=O)cc1 | 23.1 | 53.0* | 68.5* | 104.8 | 41.4 | 37.0* | x | 63.5*
Cc1c(NC(=O)C23CC4CC(CC(Br)(C4)C2)C3)c(=O)n(-c2ccccc2)n1C | 0.1 | 2.2 | 2.7 | 92.1 | 3.1 | x | x | x
Oc1ccc(Cl)cc1-c1cc(-c2ccccc2)n[nH]1 | 55.5* | 42.8* | 60.0* | 115.8 | 14.1 | 35.6* | 58.2* | 21.6
NC(=O)c1cc(Br)cc2c3c([nH]c12)CCCC3 | 55.9* | 69.1* | 75.9* | 101.9 | 20.4 | 57.6* | -8.2 | 61.8*
NNC(=O)c1cc2c(s1)-c1cc(Cl)ccc1SC2 | 26.8 | 56.9* | 54.8* | 108.6 | 8.9 | 43.8* | x | 49.2*
O=C(c1ccccc1)c1coc2c1C(=O)c1ccccc1C2=O | 72.8* | 81.5* | 66.3* | 103.2 | 33.6 | 76.0* | 68.7* | 79.3*
N/C(=N\OC(=O)c1ccc(Cl)cc1Cl)c1ccccn1 | 72.0* | 41.1* | 76.4* | 110.8 | 8.4 | 25.4 | 75.2* | 70.3*
O=[N+]([O-])CC(c1ccc(F)cc1)c1c[nH]c2ccccc12 (configuration not stated) | 43.5* | 50.9* | 43.9 | 105.3 | -7.6 | 66.3* | 59.5* | x
COc1cc(/C=N/n2nnnc2N)cc(Cl)c1OC | 1.0 | 1.7 | 8.2 | 105.1 | 6.2 | x | x | x
COc1c(/C=N/Nc2nc(N3CCCCC3)nc(N3CCCCC3)n2)cccc1[N+](=O)[O-] | 8.1 | 20.9 | 13.9 | 104.4 | 15.5 | x | x | x
Cc1ccc2c(c1)c(C1=c3ccccc3=NC1=O)c(O)n2C | 41.2* | 50.1* | 52.1* | 100.3 | 12.0 | 33.3* | 50.3* | 64.3*
COc1cc(/C=N/NC(=S)NC2CC3CCC2C3)ccc1O (configuration not stated) | 49.0* | 42.3* | 67.9* | 104.0 | -11.8 | 23.6 | 43.0* | 51.5*
Cc1nn(-c2ccccc2)c(C)c1C(=O)OCC(=O)NC12CC3CC(CC(C3)C1)C2 | 53.6* | 42.8* | 61.9* | 86.2 | -4.0 | 48.8* | 34.2* | 53.6*
COc1ccc(/C(N)=N/OC(=O)c2ccc3c(c2)OCO3)cc1OC | 47.0* | 69.1* | 59.5* | 93.3 | 10.2 | 75.0* | 46.1* | 56.1*
